# Assay results published in PubChem BioAssay (NCATS).
# Active and inactive are the calls of the source. Calls come from the whole dose curve.
# Test: qHTS drug screen for cell cycle checkpoint inhibitors in PARPi-resistant BRCA-mutant ovarian cancer cell lines. (AID 1963452)
# Conditions: PEO1/OlaR viability, CellTiter-Glo luminescence, 96 h, stronger effect = lower value
# Source text: Women's Malignancies Branch, Center for Cancer Research (CCR),
# National Cancer Institute (NCI), National Institutes of Health (NIH), Bethesda, MD
# Poly (ADP-ribose) polymerase inhibitors (PARPis) have changed the treatment paradigm in breast cancer gene (BRCA) - mutant high-grade serous ovarian carcinoma (HGSC). However, most patients eventually develop resistance to PARPis, highlighting an unmet need for improved therapeutic strategies. Using high-throughput drug screens, we identified ataxia telangiectasia and rad3-related protein/checkpoint kinase 1 (CHK1) pathway inhibitors as cytotoxic and further validated the activity of the CHK1 inhibitor (CHK1i) prexasertib in PARPi-sensitive and -resistant BRCA-mutant HGSC cells and xenograft mouse models. CHK1i monotherapy induced DNA damage, apoptosis, and tumor size reduction. We then conducted a phase 2 study (NCT02203513) of prexasertib in patients with BRCA-mutant HGSC. The treatment was well tolerated but yielded an objective response rate of 6% (1 of 17; one partial response) in patients with previous PARPi treatment. […] BRCA reversion mutation in previously PARPi-treated BRCA-mutant patients was not associated with resistance to CHK1i.
# Among others, 1082 oncology drugs, both approved and investigational, were prioritized based on their status in clinical trial development. […] Drugs with average Z-AUC values less than -1.0 in all three cell lines were classified as "hits" resulting in 151 oncology drug hits. The screen also confirmed cross-resistance between olaparib and other PARPis (rucaparib, niraparib, and talazoparib) in PARPi-resistant PEO1/OlaR and PEO4.
# [1] G. L. Lin, K. M. Wilson, M. Ceribelli, B. Z. Stanton, P. J. Woo, S. Kreimer, E. Y. Qin, X. Zhang, J. Lennon, S. Nagaraja, P. J. Morris, M. Quezada, S. M. Gillespie, D. Y. Duveau, A. M. Michalowski, P. Shinn, R. Guha, M. Ferrer, C. Klumpp-Thomas, S. Michael, C. McKnight, P. Minhas, Z. Itkin, E. H. Raabe, L. Chen, R. Ghanem, A. C. Geraghty, L. Ni, K. I. Andreasson, N. A. Vitanza, K. E.Warren, C. J. Thomas, M. Monje, Therapeutic strategies for diffuse midline glioma from high-throughput combination drug screening. Sci. Transl. Med. 11, (2019).
# [2] T. M. Yamamoto, A. McMellen, Z. L. Watson, J. Aguilera, R. Ferguson, E. Nurmemmedov, T. Thakar, G. L. Moldovan, H. Kim, D. M. Cittelly, A. M. Joglar, E. P. Brennecke, H. Wilson, K. Behbakht, M. J. Sikora, B. G. Bitler, Activation of Wnt signaling promotes olaparib resistant ovarian cancer. Mol. Carcinog. 58, 1770 - 1782 (2019).
# PROTOCOL TABLE (as described by Inglese J, Shamu CE and Guy RK. 2007)
# SEQUENCE No. (e.g., 1, 2, 3, etc.); […] (e.g., Cells, Incubation, Reagent, etc.); VALUE; DESCRIPTION.
# 1; Compounds; 20nL; 1536-well white tissue culture-treated plates.
# 2; Cells; 5 uL; PEO1, PEO4, and PEO1/OlaR cells at 600 cells per well.
# 3; Incubation; 96 hr; 37C, 95% humidity, 5% CO2.
# 4; Reagent; 3 uL; CellTiter-Glo (Promega).
# 5; Incubation; 15 min; room temperature.
# 6; Detection; Luminescence, PHERAstar (BMG Labtech) plate reader.
# NOTES (numbers refer to Sequence numbers above)
# 1. MIPE 5.0 compounds were acoustically dispensed by Echo Acoustic Liquid Handler (Beckman Coulter Life Sciences). Each compound was plated at an 11-point concentration range with 1:3 dilution. Bortezomib, a proteasome inhibitor (final concentration, 20 uM), was used as a positive.
# 2. PEO1, PEO4, and PEO1/OlaR were trypsinized and dispensed in 5 uLof growth medium using a Multidrop Combi dispenser at a density of 600 cells per well to allow compounds to be present during the exponential growth phase.
# 3. Plates were incubated for 96 hours at standard incubator conditions and covered by a stainless steel gasketed lid to prevent evaporation.
# 4. Three microliters of CellTiter-Glo (Promega) were added to each well.
# 5. Plates were incubated at room temperature for 15 min with a stainless-steel lid in place.
# 6. Luminescence readings were taken using PHERAstar (BMG Labtech). […]
# [1] = measured here: PEO1 parental Z-AUC
SMILES,Z-AUC,Z-AUC [1],Z-AUC (measured here: PEO4 Z-AUC)
Nc1nc(=O)n([C@H]2C[C@H](O)[C@@H](CO)O2)cc1F,-1.47 (inactive),-1.19,-0.999
CN1C(C(=O)Nc2ccccn2)=C(O)c2sc(Cl)cc2S1(=O)=O,0.627 (inactive),0.551,0.669
CCN(CC)CCCCNc1ncc2c(n1)N(C)C(=O)N(c1c(Cl)c(OC)cc(OC)c1Cl)C2,0.806 (inactive),1.27,0.972
Cc1ncc(-c2ccnc(Nc3ccc(S(C)(=O)=O)cc3)n2)n1C(C)C,-1.39 (inactive),-0.968,-1.44
O=c1c(O)c(-c2ccc(O)c(O)c2)oc2cc(O)ccc12,0.12 (inactive),-0.105,0.0271
c1cc(CN2CCCNCCNCCCNCC2)ccc1CN1CCCNCCNCCCNCC1,0.916 (inactive),0.744,1.11
Cc1ccc2nc(NCCN)c3ncc(C)n3c2c1,0.876 (inactive),0.537,1.09
CC(C)Oc1ccc(C(=O)N[C@H](CNC(=O)CN(C)C)Cc2ccc(-c3cn4cccc([C@H](C)O)c4n3)cc2)cc1Cl,-1.44 (inactive),-0.733,-1.18
C[C@H]1COc2c(N3CCN(C)CC3)c(F)cc3c(=O)c(C(=O)O)cn1c23,-0.648 (inactive),-0.279,-0.579
Cn1cnc(=N)c2[nH]cnc21,1.05 (inactive),0.768,0.897
C=Cc1c(C)c2cc3nc(cc4[nH]c(cc5nc(cc1[nH]2)C(C)=C5CCC(=O)O)c(CCC(=O)OC)c4C)[C@@]1(C)C3=CC=C(C(=O)OC)[C@H]1C(=O)OC,0.838 (inactive),1.25,1.36
CC(=O)OC[C@@H]1O[C@@H](n2ccc(=O)[nH]c2=O)[C@H](OC(C)=O)[C@H]1OC(C)=O,0.415 (inactive),0.423,0.195
O=C(O)c1ccc(Nc2ncc3c(n2)-c2ccc(Cl)cc2C(c2c(F)cccc2F)=NC3)cc1,0.584 (inactive),0.311,-0.364
O=[N+]([O-])c1cn2c(n1)OC[C@@H](OCc1ccc(OC(F)(F)F)cc1)C2,0.733 (inactive),0.61,0.849
